Bioassay records as filed in PubChem BioAssay.
Nrf2 activator – Nrf2 pathway activation | AREc32 ARE-luciferase reporter (MCF7-derived line), luminescence, 24 h | Potency, µM (highest dose often 46.1 µM), for the others: at the highest dose activation, actives largely listed as activators | 0.31% of 410,000 active | AID 624171; note: % of control where 0% means no effect; nearly all actives have a fitted effect of over 65% in size
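Quantitative high-throughput format: AREc32 reporter cells, 1000 per well, received compound by pin transfer and were incubated 24 hr at 37 deg C, 5% CO2, before Steady-Glo luminescence detection.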
Nrf2 inh – Nrf2 pathway inhibition; Potency, µM (titrated, usually from 46 µM), inactives show at the highest dose activity change, negative = inhibition, hits mostly inhibitors; AID 504444; A549 ARE-Fluc reporter, luciferase luminescence, 18-24 h; 2.1% of 360,000 active; note: % is set by controls: 0 for no effect and ±100 for the full control effect; nearly all actives have a fitted effect of over 60% in size
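In this cell-based qHTS, ARE-driven firefly luciferase in A549 cells reports Nrf2 activity; the luminescent signal after BugLite lysis is the measured value, with a prior CellTiter-Fluor read for cell health.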
PINK1 modulator – PINK1 expression modulation. PINK1 immunofluorescence, high-content cytometry, 24 h. Potency, µM (titrated, usually from 76.6 µM), for inactives: at the top dose activation (PINK1 increase), actives largely listed as activators. 0.2% of 410,000 active; active = well fitted activation curve with a large enough effect; inconclusive = small, poorly fitted or top-dose-only effect; cell line not stated here; note: % of control where 0% means no effect; nearly all actives have a fitted effect of over 65% in size
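Cells are seeded, rested 12 hours, then given compound at five concentrations or DMSO for 24 hours. After fixation, blocking and antibody staining, PINK1 amount and mitochondrial localization are scored; CCCP serves as control.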
A549 tox – counter-screen for Nrf2 inhibitors: cytotoxicity in A549 cells | A549 ARE-Fluc cells, CellTiter-Fluor viability, 18-24 h | Potency, µM (series often up to 46 µM), inactives show at the top dose activity change, negative = cytotoxicity, most hits filed as inhibitors | 0.16% of 390,000 active | AID 504648; note: % is set by controls: 0 for no effect and ±100 for the full control effect
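A549 ARE-Fluc cells in 5% FBS OPTI-MEM, 5000 cells/well, rested 2 h then exposed to compounds in concentration-response for 18-24 h at 37 °C. Viability by CellTiter-Fluor fluorescence (Ex 405/Em 525) after 30 min; luciferase luminescence (BugLite, 15 min, RT) read afterwards.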
Epigenetic derep – epigenetic control regulation, reporter derepression; murine LDR cells, GFP reporter derepression, 30 h; Potency, µM (series often up to 53.9 µM), for inactives: at the highest dose GFP activation, hits mostly activators; 0.2% of 280,000 active; note: % of control where 0% means no effect; nearly all actives have a fitted effect of over 60% in size
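Derepression of a silenced CMV-GFP reporter in murine LDR cells is scored by enumerating GFP-positive cells with a laser-scanning microplate cytometer after 30 hours of treatment at 37 C.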
Numbers without * were called inactive; ! = not confirmed by another sample; [ ] = another dose, or the depositor's remark. Sampled rows, rich in hits. Any-hit rate of the full collection: about 2.4%. Unless noted, calls come from the whole dose curve; as a rule, active = well fitted curve in the direction sought with a large enough effect; inconclusive = small, poorly fitted or top-dose-only effect, or another doubt; inactive = no such curve, though single readings can be large; an effect the other way counts as inactive or inconclusive. Potency is the fitted concentration of half-maximal effect.

`COc1cc(=O)n2c(c1C(=O)NC(C)c1ccco1)CCN(Cc1ccccc1Cl)CC2` (stereo unspecified) gave PINK1 modulator -0.6%.
Screening Cc1ccc(NC(CC(=O)c2ccccc2)C(=O)O)cc1Cl (stereo unspecified) returned Nrf2 activator 17.8µM*, Nrf2 inh inconclusive, PINK1 modulator 4.6%, A549 tox -0.3% and Epigenetic derep -6.9%.
`Cc1ccc(Cl)cc1N1CCN(C(=O)Cc2cn(C)c3ccccc23)CC1` gave Nrf2 activator -0.2%, Nrf2 inh inconclusive, PINK1 modulator -0.6%, A549 tox -20.6% and Epigenetic derep 3.8%.
`COc1cc(C(=O)Oc2cccc(Nc3ncnc4ccccc34)c2)cc(OC)c1OC` gave Nrf2 activator -0.8%, Nrf2 inh 14.6µM*, A549 tox -16.9% and Epigenetic derep 1.7%.
Screening COc1ccccc1Nc1nc(NCCCN(C)C)nc(N)c1[N+](=O)[O-] returned Nrf2 activator 4.4%, Nrf2 inh -28.0%, PINK1 modulator -0.1%, A549 tox 7.8% and Epigenetic derep 1.8%.
Screening CCCc1cc(=O)oc2c3c(cc(OCC(=O)NCc4ccncc4)c12)OC(C)(C)CC3 returned Nrf2 activator 0.6%, Nrf2 inh 11.6µM*, PINK1 modulator 2.0% and A549 tox inconclusive.
For COc1ccc(CN=C(N)N=C(N)N)cc1Cl the results were Nrf2 activator -0.1%, Nrf2 inh 16.4µM*, PINK1 modulator -0.5%, A549 tox -19.3% and Epigenetic derep -1.8%.
Screening O=C(N/N=C(\CC(=O)c1cccs1)C(F)(F)F)c1ccncc1 returned Nrf2 activator -0.1%, Nrf2 inh inconclusive, PINK1 modulator -1.2%, A549 tox -7.7% and Epigenetic derep 1.6%.
For Cc1nn2c(-c3ccco3)nnc2c2ccccc12 the results were Nrf2 activator 0.562µM*, Nrf2 inh 23.4%, A549 tox -9.4% and Epigenetic derep -0.7%.
Screening O=[N+]([O-])c1ccc(N2CCN(C(=S)Nc3ccc(F)cc3)CC2)cc1 returned Nrf2 activator 0.5%, Nrf2 inh inconclusive, PINK1 modulator 0.6%, A549 tox -16.8% and Epigenetic derep 1.1%.
For CC(C)(C)c1nn(-c2ccccc2)c2[nH]c(=O)c(CNCc3ccc4c(c3)OCO4)cc12 the results were Nrf2 activator 13.5%, Nrf2 inh inconclusive, A549 tox 8.4% and Epigenetic derep -1.9%.
For Cc1ccc(NC(=O)Nc2nnc(SCC(=O)N3CCCCC3)s2)cc1 the results were Nrf2 activator 0.1%, PINK1 modulator -0.8%, A549 tox 3.9% and Epigenetic derep 2.8%.
For c1ccc(Cn2nnc3c(N4CCOCC4)ncnc32)cc1 the results were Nrf2 activator 0.2%, Nrf2 inh 11.2%, PINK1 modulator -0.7%, A549 tox -4.1% and Epigenetic derep -0.8%.
For c1ccc2c(Nc3ccc4c(c3)OCCO4)c3c(nc2c1)CCCC3 the results were Nrf2 activator 9.4%, Nrf2 inh inconclusive, PINK1 modulator 39.8µM*, A549 tox -2.4% and Epigenetic derep -0.4%.
`CC(=O)c1c(C)oc2ccc(N(C(=O)c3ccncc3)S(=O)(=O)c3ccc(F)cc3C)cc12` gave Nrf2 activator 0.4%, Nrf2 inh inconclusive, PINK1 modulator 2.6%, A549 tox -8.4% and Epigenetic derep 0.0%.
Cc1ccc(NC(=O)CSc2nnc(-c3ccco3)c(-c3ccco3)n2)cc1 was read as Nrf2 activator inconclusive, Nrf2 inh inconclusive, PINK1 modulator 4.8%, A549 tox inconclusive and Epigenetic derep 1.2%.
For COc1ccc(NC(=O)C2CCCN(c3nnc(C)c4c(C)n(-c5ccccc5)nc34)C2)cc1Cl (stereo unspecified) the results were Nrf2 activator 4.2%, Nrf2 inh inconclusive, PINK1 modulator 2.5%, A549 tox -16.6% and Epigenetic derep -2.5%.
CC(O)(COc1ccccc1)c1ccc2c(c1)CN(Cc1cccn1-c1ccccn1)CCO2 (stereo unspecified) was read as PINK1 modulator 0.0%.
`O=S(=O)(c1ccc(Cl)cc1)N1CCN(S(=O)(=O)c2ccc3c(c2)OCCO3)CC1` gave Nrf2 inh -3.4% and A549 tox -0.9%.
N#Cc1ccc(NC(=O)COc2ccccc2C(=O)Nc2ccccc2)cc1 was read as PINK1 modulator 0.0%.
`O=C(c1ccc(F)cc1)c1cc2ccc(O)cc2oc1=O` gave Nrf2 activator 7.0%, Nrf2 inh -8.5%, PINK1 modulator 2.0% and A549 tox -3.8%.
Cc1cccc(-c2nnc(SCCC(=O)O)o2)c1 was read as Nrf2 activator -3.9%, Nrf2 inh 1.46µM*, PINK1 modulator 0.0%, A549 tox 2.0% and Epigenetic derep 3.2%.
`Cc1cccc(OCCSc2nc3ccc(NC(=O)c4cccs4)cc3s2)c1` gave Nrf2 activator 0.6%, Nrf2 inh 23.1µM*, PINK1 modulator 1.8%, A549 tox 0.8% and Epigenetic derep 5.3%.
Screening Cc1cccc(-n2c(C)cc(C(=O)NC3CCCCC3)c2C)c1 returned Nrf2 activator inconclusive, Nrf2 inh -21.0%, PINK1 modulator 1.7%, A549 tox -22.3% and Epigenetic derep -1.0%.
For O=C1c2cccc(NCCNCCO)c2C(=O)c2cccc(NCCNCCO)c21 the results were Nrf2 activator -0.1%, Nrf2 inh 10.3µM*, PINK1 modulator -1.6% and A549 tox 18.4µM*.
COc1ccc(NC(=O)c2ccc3c(=O)n(-c4ccc(OC)cc4OC)c(=S)[nH]c3c2)cc1 was read as Nrf2 activator -0.2%, Nrf2 inh -22.9%, PINK1 modulator 0.4%, A549 tox -4.7% and Epigenetic derep 1.2%.
CC(c1ccco1)N(C)c1ncnc2ccc(-c3ccc4c(c3)OCO4)cc12 (stereo unspecified) was read as Nrf2 inh -7.4% and A549 tox 1.1%.
For CC(C)OCCCN(Cc1ccco1)C(=O)c1cc2c(s1)-c1ccccc1OC2 the results were Nrf2 activator -0.1%, Nrf2 inh 16.4µM*, PINK1 modulator 3.9%, A549 tox 6.6% and Epigenetic derep 1.1%.
COc1ccc(OC(=O)C(C)N2C(=O)c3ccccc3C2=O)cc1 (stereo unspecified) was read as Nrf2 activator 0.2%, Nrf2 inh 4.0%, PINK1 modulator -0.3% and A549 tox 0.8%.
NC(=S)n1[nH]c(-c2ccc([N+](=O)[O-])cc2)c(N=Nc2cccc(Cl)c2)c1=O was read as Nrf2 activator 1.2%, Nrf2 inh 18.4µM*, PINK1 modulator 12.6µM*, A549 tox inconclusive and Epigenetic derep -0.6%.
O=C(NC(=S)NCc1ccc(Cl)cc1)c1ccco1 was read as Nrf2 activator 7.3%, Nrf2 inh 16.4µM*, PINK1 modulator 1.6% and A549 tox 5.6%.
